SKN-1 block: inhibitors of C. elegans SKN-1; C. elegans VP596 Pgst-4::GFP/RFP ratio, acrylamide-induced, 24 h; inhibition, % at 21.8 µM; 360,000 tested, 0.49% active; AID 624304;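 active means interference check ratio from 0.5 to 1.5 plus GFP to RFP signal ratio inhibition reaching or exceeding a fixed threshold, cut at about 30% in these data, passing the limit was not always enough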
NRP1-CendR mod: modulators of CendR peptide binding to human neuropilin-1; O14786; 360,000 tested, 0.85% active; FAM-RPARPAR peptide binding to NRP-1, fluorescence polarization; AID 602438; inhibition, % at 25 µM;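 active means inhibition or corrected inhibition above about 18%, plus a signal ratio from 0.5 to 1.5, limit read from the data, passing the limit was not always enough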
Target sequence (O14786 whole entry, looked up): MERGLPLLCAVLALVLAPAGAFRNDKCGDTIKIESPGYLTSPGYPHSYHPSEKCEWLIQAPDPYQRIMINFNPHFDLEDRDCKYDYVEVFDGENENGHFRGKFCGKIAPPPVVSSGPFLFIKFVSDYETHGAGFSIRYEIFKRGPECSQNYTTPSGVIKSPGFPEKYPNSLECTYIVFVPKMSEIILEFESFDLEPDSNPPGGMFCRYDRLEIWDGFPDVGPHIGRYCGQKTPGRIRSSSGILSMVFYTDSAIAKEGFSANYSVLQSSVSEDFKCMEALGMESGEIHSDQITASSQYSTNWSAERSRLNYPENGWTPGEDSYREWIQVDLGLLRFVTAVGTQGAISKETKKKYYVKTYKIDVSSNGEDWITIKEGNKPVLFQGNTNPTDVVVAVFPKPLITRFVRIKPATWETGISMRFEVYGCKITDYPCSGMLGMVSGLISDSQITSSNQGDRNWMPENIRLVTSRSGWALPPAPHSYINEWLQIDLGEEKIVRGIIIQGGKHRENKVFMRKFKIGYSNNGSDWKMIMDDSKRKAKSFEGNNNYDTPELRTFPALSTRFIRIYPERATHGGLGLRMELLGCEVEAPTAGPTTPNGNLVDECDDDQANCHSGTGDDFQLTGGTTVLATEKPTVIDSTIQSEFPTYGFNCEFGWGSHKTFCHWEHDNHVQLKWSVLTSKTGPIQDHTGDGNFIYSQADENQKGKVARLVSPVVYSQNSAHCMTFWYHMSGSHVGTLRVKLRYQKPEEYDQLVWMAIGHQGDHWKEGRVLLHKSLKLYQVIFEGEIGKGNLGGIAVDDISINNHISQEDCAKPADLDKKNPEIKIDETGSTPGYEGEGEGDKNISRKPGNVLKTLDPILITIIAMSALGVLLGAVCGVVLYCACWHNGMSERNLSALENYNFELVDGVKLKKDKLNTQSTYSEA
MPTP block: blocks calcium-induced mitochondrial swelling. isolated mouse mitochondria, Ca2+ swelling absorbance, 30 min. inhibition, % at 10 µM. 360,000 tested, 1.4% active. AID 602449;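 active means inhibition of 50% or more, scaled per plate between neutral and stimulator controls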;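 further: 0% = DMSO wells given calcium and 100% = 1 mM EGTA wells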
ATG4B inh: ATG4B (human) cysteine protease inhibition; Q9Y4P1; ATG4B cleavage of LC3-PLA2, NBD-HPC fluorescence, 1 h; inhibition, % at 8.33 µM; 340,000 tested, 0.51% active; AID 504462; in the data active means inhibition above about 40%
CFTR F508del cor: correctors of CFTR F508del function in bronchial epithelial cells. 350,000 tested, 0.36% active. CFBE cells, YFP halide quenching; stimulated with forskolin plus potentiator P3; % fluorescence drop versus neutral controls. activity (quench increase), % at 7.58 µM;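 active means mean added fluorescence quench of at least 8% versus neutral control, with both replicates also reaching 8%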;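 further: cells transiently co-express mutant CFTR-F508del with the halide-sensitive YFP; corrector assay measuring rescue of mutant channel to the surface after 24 h compound exposure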
* marks the source's active call; other numbers are inactive results; . = no result shown; ! = repeats disagree. Most compounds without a hit are left out; they make up all but 2.7% or so of the library.

SMILES	SKN-1 block	NRP1-CendR mod	MPTP block	ATG4B inh	CFTR F508del cor
COc1cccc(S(=O)(=O)Nc2ccc3c(c2)C(=O)N(C)C[C@@H](OC)[C@@H](C)CN(C(=O)Cc2cccnc2)[C@H](C)CO3)c1	.	.	.	.	1
O=C1/C(=C/c2cccs2)SC(=S)N1CC(=O)N1CCCCC1CCO (stereo not drawn)	44*	-1	0	-2	0
Cc1ccc(NC(=O)c2cc(-c3cc(F)ccc3OCC3CCCO3)n[nH]2)cc1NS(C)(=O)=O (stereo not drawn)	15	28*	0	.	0
Cc1cc(/C=N/n2cnnc2)c(C)n1-c1ccc(Cl)cc1	4	12	0	12	.
CCN(CC)CCC(c1cc(OC)c(OC)c(OC)c1)c1c(OC)cc(OC)c2c(C)cc(=O)oc12 (stereo not drawn)	40*	8	-1	-2	-1
CC[C@@]1(O)C(=O)OCc2c1cc1n(c2=O)Cc2cc3c(CN(C)C)c(O)ccc3nc2-1	-24	142	0	-18	26*
COCC#Cc1ccc([C@@H]2[C@H](CO)N3C(=O)CN(C(=O)C4CCCC4)C[C@@H]23)cc1	.	.	.	.	0
O=C(CC1CC1)Nc1ccc2c(c1)[C@@H]1C[C@@H](CC(=O)N3CCCCC3)O[C@@H](CO)[C@@H]1O2	.	.	.	.	4
CC(=O)c1c(C)[nH]c(C(=O)OCC(=O)NNC(=O)c2ccc([N+](=O)[O-])cc2)c1C	23	2	1	-8	-1
COc1cc(-c2noc(C)c2C#Cc2ccc(N)cc2)cc(OC)c1OC	10	-8	0	-4	2
COc1ccc(C(=O)Nc2ccc(S(=O)(=O)N3CCCC3)cc2)cc1	-3	-8	-1	-7	0
Cc1nc(N)[nH]c(=O)c1CCCNS(=O)(=O)c1ccc([N+](=O)[O-])cc1	-9	4	0	-12	8.1*
COc1cc(CN2CCN(Cc3ccc(SC)cc3)CC2)cc(OC)c1O	5	23*	1	-13	0
CC(=O)Oc1cc(C(=O)OCC(=O)NC23CC4CC(CC(C4)C2)C3)cc(OC(C)=O)c1OC(C)=O	6	-59	1	6	10*
O=C(OCCNc1nc(-c2ccccc2)nc2ccccc12)c1cccnc1	2	6	1	-3	2
COc1ccccc1N1CCN(C(=O)C2c3ccccc3Oc3ccccc32)CC1	4	25*	-1	-17	.
O=C(NC1CCN(Cc2ccccc2)CC1)c1ccccc1Cl	20	-6	0	-3	2
Cc1ccc(O)c(C(=O)c2cnn(C(=O)Cc3csc(C)n3)c2)c1	-7	-29	-2	43*	.
O=C(NC1CS(=O)(=O)CC1NCc1ccccc1)c1ccccc1 (stereo not drawn)	37*	-18	1	6	.
C[C@H]1CN=C(N(C)C)N1CCC1CCCCC1	-6	30*	2	-16	3
Cc1csc(SC(C)C(=O)NCc2ccc3c(c2)OCO3)n1 (stereo not drawn)	-5	26*	-2	-6	4
Cc1ccc(C(=O)CN(CCC(=O)O)C(=O)c2ccncc2)cc1	-7	22*	0	-13	3
O=C(CN(C(=O)CCC(=O)Nc1ccccn1)c1ccc2c(c1)OCO2)NCc1ccco1	7	22*	-1	0	.
O=C(CSc1n[nH]c(=O)[nH]c1=O)Nc1ccc(Br)cc1Br	1	31*	-1	4	2
O=C(NC1CCCCC1)N1[C@@H]2CNC[C@H]1C2c1ccc(-c2cccnc2)cc1 (stereo partly drawn)	.	.	.	.	-3
SMILES	SKN-1 block	NRP1-CendR mod	MPTP block	ATG4B inh	CFTR F508del cor
COc1cccc(NC(=O)COC(=O)c2ccc3c(c2)OCCO3)c1	4	2	0	.	.
CC(=O)Nc1ccc(NC(=O)C2Cc3c(-c4cccc(F)c4)ccnc3O2)cc1 (stereo not drawn)	37*	-5	1	.	-1
COc1ccc(NC(=S)Nc2cccc(C(C)=O)c2)cc1OC	-5	13	1	-2	1
CCCCCCN1Cc2ccccc2C1	20	-4	-1	2	.
O=C1CCC/C=C\C[C@@H](CC(=O)N(CCO)Cc2ccccc2)C(=O)N2CCC[C@H]2CO1	-3	28*	0	-1	-3
COC(=O)[C@H](C)NC(=O)Nc1cccc(C(F)(F)F)c1	10	-1	-3	5	.
CC(=O)Nc1ccc(C=NNc2ccc([N+](=O)[O-])cc2S(=O)(=O)Nc2ccccc2C(=O)O)cc1	4	-57	3	34	-3
O=c1c2ccccc2sc2ccccc12	43*	4	0	-12	2
CSC1=C(C#N)C(c2ccc(Cl)cc2)C2=C(CC(C)(C)CC2=O)N1 (stereo not drawn)	35*	9	25	3	.
CCCCC(Nc1ncnc2ccccc12)C(=O)O (stereo not drawn)	-1	16	-1	2	.
Cc1noc(C)c1NC(=O)Nc1ccc2c(c1)C(=O)N([C@@H](C)CO)C[C@@H](C)[C@@H](CN(C)C(=O)NC(C)C)O2	.	.	.	.	0
Cc1noc(C)c1S(=O)(=O)Nc1ccc2c(c1)CC(=O)N([C@@H](C)CO)C[C@H](C)[C@@H](CN(C)S(=O)(=O)c1c(C)noc1C)O2	.	.	.	.	-3
C[C@H]1CN([C@@H](C)CO)C(=O)c2cc(NC(=O)CCCN(C)C)ccc2O[C@H]1CN(C)S(=O)(=O)c1cccs1	.	.	.	.	0
COc1cccc(CNc2nc(NCC3CC3)nc3ccsc23)c1OC	18	5	4	.	-2
O=C(NCc1ccc(F)cc1)c1cnc(-c2ccccn2)nc1C(F)(F)F	26	29*	1	4	.
Cc1ccc(NC(=S)c2nc3ccccc3s2)cc1	35*	0	3	4	.
C[C@H](CO)N1C[C@H](C)[C@H](CN(C)Cc2ccncc2)OCCCC[C@H](C)Oc2ccc(NC(=O)CCC(F)(F)F)cc2C1=O	.	.	.	.	-1
COc1ccc(-c2ccc(OC)c(OC)c2OC)c(OC)c1OC	-2	20*	0	-3	1
CC1=[N+](C)N(c2ccccc2)C(=O)C1N=Cc1ccccc1Cl (stereo not drawn)	9	18*	1	-18	.
Cc1ccc(NC(=O)c2cc(N3C(=O)C4CC=CCC4C3=O)ccc2N2CCCCC2)cc1 (stereo not drawn)	-9	4	0	-14	.
CCCN1[C@@H]2Cn3c(ccc(-c4ccncc4)c3=O)[C@H]1[C@@H](C(=O)NCC1CC1)[C@@H]2CO	.	.	.	.	2
COc1ccc(/C=N/NC(=O)c2cc(C34CC5CC(CC(C5)C3)C4)[nH]n2)cc1OC	11	22*	4	-20	4
c1ccc(Nc2ncnc3c2oc2ccccc23)cc1	5	24*	-4	1	.
COc1ccc(-c2noc(CSc3nc(-c4ccccc4)cc(=O)[nH]3)n2)cc1OC	8	-6	-2	5	.
Clc1ccc(-c2nnc(-c3ccco3)o2)cc1	74*	13	-1	-7	.
c1ccc(Cn2cc(CSc3ccccc3)nn2)cc1	6	28*	1	-9	0
Cc1ccc(NC(=O)COC(=O)C2(C)CC2(Cl)Cl)cc1S(=O)(=O)N1CCOCC1 (stereo not drawn)	41*	-6	0	-7	-1

Screening data from PubChem BioAssay.
